Screening results (PubChem BioAssay)
An excerpt weighted towards active compounds, which were near 19% of everything screened.
IL1B secr inh – inflammasome signaling inhibition, IL-1 beta readout | THP-1 LPS/ATP IL-1B secretion, AlphaLISA, 16 h; stronger effect = lower value | activity change, % at 57.5 µM | actives 4.7% (n = 360,000); in the data active = activity change below about -50%; inconclusive = mostly about -30% to -49%
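Secreted IL-1B measured by AlphaLISA bead assay after 16 h compound exposure of THP-1 cells; compounds (final up to 57.5 uM) added 1 h before LPS (250 ng/mL) and ATP (1.25 mM) stimulation; lower signal means less secretion.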
DT40 TDP1 no CPT – qHTS for Inhibitors of human tyrosyl-DNA phosphodiesterase 1 (TDP1): qHTS in cells in absence of CPT | DT40 Tdp1-/- hTDP1 cells, no CPT, ATP luminescence, 48 h | Potency, µM (top dose mostly 46.2 µM), inactives show top-dose activity change, negative = growth inhibition, actives largely listed as inhibitors | actives 15% (n = 420,000) | AID 686978, 2013; note: potency is the fitted concentration of half-maximal effect; nearly all actives have a fitted effect of over 55% in size
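Growth of hTDP1-complemented DT40 Tdp1-knockout cells is measured by ATP luminescence after at least 48 hr compound exposure at 37 °C, with DMSO substituting for the 20 nM CPT used in the parallel screen.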
TDP1 cell CPT – growth inhibition of DT40 Tdp1-/-;hTDP1 cells with camptothecin (screen for TDP1 inhibitors); chicken DT40 Tdp1-/-;hTDP1 cells + 20 nM CPT, ATP luminescence, 48 h; Potency, µM (doses to about 46.2 µM), for the others: top-dose activity change, negative = growth inhibition, usual class: inhibitors; actives 12% (n = 420,000); note: potency is the fitted concentration of half-maximal effect; nearly all actives have a fitted effect of over 55% in size
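Chicken DT40 Tdp1-/- cells complemented with human TDP1, 400 cells/well, exposed to compounds plus 20 nM camptothecin for at least 48 h at 37 C; viability read as ATP content by CellTiter-Glo luminescence.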
HT1080-NT tox – kills 2HG-producing HT-1080-NT fibrosarcoma cells. HT-1080-NT fibrosarcoma viability, CellTiter-Glo ATP luminescence, 48 h. Potency, µM (titrated, usually from 46.1 µM), without a hit: at the highest dose activity, negative = less viability, hits mostly cytotoxic. actives 1.6% (n = 360,000). AID 686970;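 note: NT is the 2HG producing partner of a matched IDH1 knockdown line; potency is the fitted concentration of half-maximal effect; 0% = DMSO-treated cells and -100% = media-only wells without cells; nearly all actives have a fitted effect of over 55% in size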
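Luminescent CellTiter-Glo readout after 48 hours of compound exposure at 37 degrees C defined viability of HT-1080-NT cells. Activity was normalized to DMSO wells and cell-free media wells; concentration-response curves were fitted and assigned curve classes.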
HT1080 IDH1KD tx – kills HT-1080 cells with IDH1 knockdown; actives 2% (n = 360,000); Potency, µM (highest dose often 46.1 µM), without a hit: at the highest dose activity, negative = toxicity, usual class: cytotoxic; AID 686971; HT-1080 IDH1 knockdown viability, ATP luminescence, 48 h;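 note: potency is the fitted concentration of half-maximal effect; 0% = DMSO wells and -100% = cell-free medium wells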
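Viability of IDH1-knockdown HT-1080 fibrosarcoma cells was assessed by CellTiter-Glo after 48 h at 37 °C with titrated compound; concentration-effect curves were classified by fit quality and response size.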
ELG1 repair inh – inhibitors of ELG1-dependent DNA repair in HEK293T cells; HEK293T ELG1-luciferase reporter, luminescence, 16 h; DNA damage induced by 5-fluorouridine; Potency, µM (doses to about 46.1 µM), inactives show top-dose activity change, negative = inhibition, most hits filed as inhibitors; actives 2.3% (n = 330,000); AID 504467; note: potency is the fitted concentration of half-maximal effect; nearly all actives have a fitted effect of over 55% in size
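DMSO vehicle served as the neutral condition. Each well held 2,000 cells given 5-fluorouridine plus compound; after 16 hr at 37 °C/5% CO2, ONE-Glo was added and luciferase measured 30 min later.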
Numbers without * were called inactive; i = inactive; u = inconclusive; x = no result given; ! = a repeat was not active. Unless noted, calls come from the whole dose curve; as a rule, active = well fitted curve in the direction sought with a large enough effect; inconclusive = small, poorly fitted or top-dose-only effect, or another doubt; inactive = no such curve, though single readings can be large; an effect the other way counts as inactive or inconclusive. Unless noted, % is set by controls: 0 for no effect and ±100 for the full control effect.

SMILES	IL1B secr inh	DT40 TDP1 no CPT	TDP1 cell CPT	HT1080-NT tox	HT1080 IDH1KD tx	ELG1 repair inh
O=C(NCCc1ccccc1)c1[nH]c(C(F)(F)F)nc1-c1ccccc1	5	u	-24%	1%	-1%	x
Clc1ccc(-c2csc(N/N=C/c3ccco3)n2)cc1	-22	7.3µM*	u	-9%	-10%	u
CCOc1cc(N2CCOCC2)c(OCC)cc1NC(=O)c1cnccn1	-18	23µM*	21µM*	0%	-1%	10µM*
COc1c(C)cc(C(=O)C2CCCN(C(=O)c3cccc(-n4cccn4)c3)C2)cc1C (centres undefined)	-6	u	u	-1%	-20%	23µM*
COc1ccc(NC(=O)CN(C)CC(=O)NCC(=O)Nc2ccc(F)cc2)cc1	10	4%	5%	7%	2%	15%
CCCCNC(=O)C1CCC(CNS(=O)(=O)c2ccc(Cl)cc2)CC1 (centres undefined)	x	-10%	-11%	x	x	x
Cc1cc(C(=O)COc2ccc(F)cc2Br)c(C)n1C1CC1	u	10µM*	15µM*	-7%	-11%	u
COC(=O)c1ccccc1NC(=O)[C@@H]1CCC(=O)N1C1OC(=O)c2c1ccc(OC)c2OC (some centres undefined)	11	-6%	5%	0%	8%	-23%
Cc1ccc(C(=O)Nc2ccc3oc(-c4ccc(C(C)(C)C)cc4)nc3c2)cc1	x	8.2µM*	u	x	x	x
COc1ccc(C[C@H]2CN3C(=NC[C@H]3Cc3ccccc3)N2CCNC(=O)CCC2CCCCC2)cc1	-20	26µM*	u	-4%	-2%	-2%
Cc1nn(C)c(C)c1NS(=O)(=O)c1ccc(Cl)cc1	13	-27%	-27%	6%	4%	2%
Cn1c(=O)c2c(-c3ccccc3)n3c4ccccc4nc(-c4ccccc4)c3c2n(C)c1=O	x	15µM*	u	x	x	x
CCOC(=O)C1(C)CCN1C(=O)c1csnn1 (centres undefined)	22	-9%	-3%	19%	14%	x
O=C(Cn1ncc2c3ccccc3n(Cc3ccc(Cl)cc3)c2c1=O)NCCC1=CCCCC1	x	-3%	4%	x	x	x
CN(c1ccccc1)S(=O)(=O)c1cccc(NC(=O)c2ccncc2)c1	5	8.2µM*	6.5µM*	x	x	u
C/C=C(/CCC1NCCc2c1[nH]c1ccccc21)[Si](C)(C)C (centres undefined)	-99*	2.9µM*	3.3µM*	u	u	x
Cn1c(=O)c2c(nc(Oc3ccccc3)n2C)n(C)c1=O	26	-19%	-18%	8%	0%	16µM*!
O=C(CCNc1cccc(F)c1)c1cc2ccccc2o1	-9	15µM*	16µM*	7%	-3%	-13%
CCOc1ccc(C(=O)NCc2ccc3c(c2)CCN3C(=O)c2ccc(C)cc2)cc1OCC	x	13µM*	12µM*	x	x	x
COc1ccc(NC(=O)N2CCN(Cc3nc4ccc(C)cc4o3)CC2)cc1OC	x	-7%	-14%	x	x	x
Cc1ccc(Cl)cc1N1CCN(C(=O)Cn2ccc3ccccc3c2=O)CC1	-66*	21µM*	16µM*	0%	u	u
CCN(CC)C1CCCCC1NS(=O)(=O)c1ccc(Cl)cc1 (centres undefined)	-8	-13%	-21%	11%	1%	8%
Cc1ccccc1Nc1c(-c2ccncc2)nc2ccc(Br)cn12	0	18µM*	23µM*	7%	-13%	-11%
CCn1c(SCC(=O)N2CCCc3ccccc32)nc2ccccc2c1=O	-24	15µM*	u	-8%	-17%	u
O=C(CN(C(=O)CCC(=O)Nc1ccccn1)c1cccc(F)c1)NCc1ccco1	1	-14%	1%	7%	2%	5%
SMILES	IL1B secr inh	DT40 TDP1 no CPT	TDP1 cell CPT	HT1080-NT tox	HT1080 IDH1KD tx	ELG1 repair inh
COc1ccc(OC)c(NC(=O)C2=C(C)C(=O)OC23CCN(C(C)C)CC3)c1	x	u	-28%	x	x	x
Cc1cccc(C(=O)Nc2ccc(C(=O)c3ccccc3)cc2)c1	-80*	u	u	1%	-6%	x
CN(C)c1ccc(C=C(C#N)C(=O)c2ccccc2)cc1Br	-16	-2%	-1%	6%	9%	x
O=C(NC(=S)Nc1ccc(Br)cn1)c1cccs1	39	u	u	-5%	-3%	u
COc1ccc(NC(=O)c2cccc(S(=O)(=O)N(C)c3ccccc3)c2)cn1	10	16µM*	16µM*	13%	13%	u
Cc1cc(C)n(CCNC(=O)[C@H]2O[C@@H](n3ccc(=O)[nH]c3=O)[C@H](O)[C@@H]2O)n1	-24	0%	0%	20%	0%	x
CC(=O)Nc1ccc(S(=O)(=O)N2CCC(c3nnc(-c4ccc(C)cc4)o3)CC2)cc1	-14	21µM*	u	12%	2%	u
O=C(N/N=C/c1ccc([N+](=O)[O-])o1)c1cc(-c2ccncc2)nc2ccccc12	-26	3.2µM*	7.1µM*	4µM*	u	u
COc1cc(C(=O)N/C(=C\c2cn(S(=O)(=O)N(C)C)c3ccccc23)C(=O)N2CCCC2)cc(OC)c1OC	-15	u	u	-14%	-16%	u
CC1(OC(=O)C2CCCC2)C(=O)C=C2C=C(c3ccsc3)N(CCc3c[nH]c4ccccc34)C=C2C1=O (centres undefined)	-7	u	21µM*	1%	-2%	-9%
Cc1c(C(=O)N(C)Cc2nc3ccccc3c(=O)[nH]2)oc2ccccc12	19	23µM*	u	-22%	u	u
Brc1ccc(-c2csc(N/N=C/c3ccco3)n2)cc1	-2	10µM*	u	1%	0%	u
Cc1ccc(-c2nc3cc(NC(=O)Cc4ccc(Cl)cc4)ccc3o2)cc1	x	-3%	-21%	x	x	x
COc1cccc(C(=O)CN2C3=NCCCN3c3ccccc32)c1	-4	21µM*	21µM*	-11%	-11%	-29%
CN(C)c1nc(-c2ccccc2)c2cc(Cl)ccc2n1	-5	u	-11%	0%	-10%	3%
Cc1ccc(-c2ccc([C@H]3[C@H]4C=CC[C@@H](C)[C@@H]4C(=O)N3Cc3ccccc3)c(F)c2)cc1	22	u	u	-6%	-14%	-20%
CCOc1ccc(C(=O)Nc2cccc(-c3ccc(N4CCOCC4)nn3)c2)cc1OCC	-6	10µM*	u	5%	4%	u
Cc1oc2c(CN3CCC(C)CC3)c(O)ccc2c(=O)c1-c1ccccc1	-14	2%	3%	-5%	0%	2%
COc1ccc(Nc2nc(NCCO)nc(OC)n2)cc1	33	6%	-24%	-2%	2%	u
